# Key:
# Experiment in all cases: PBM; 200 nM protein, PBS
# Details in all cases: dsDNA, one strand shown
# [1] = target: HOXB9 (Homo sapiens, UniProt P17482 171-250, T197M)
# [2] = target: HOXC9 (Homo sapiens, UniProt P31274 178-260, K195R)
# [3] = target: HOXC10 (Homo sapiens, UniProt Q9NYD6 254-340)
# [4] = target: ALX4 (Homo sapiens, UniProt Q9H161 200-286, Q225E)
# [5] = target: HOXB9 (Homo sapiens, UniProt P17482 171-250)
# [6] = target: HOXC9 (Homo sapiens, UniProt P31274 178-260)
# [7] = target: HOXC9 (Homo sapiens, UniProt P31274 178-260, R193K)
# HOXC9 (Homo sapiens, UniProt P31274 178-260, R193K), sequence (P31274 178-260 R193K): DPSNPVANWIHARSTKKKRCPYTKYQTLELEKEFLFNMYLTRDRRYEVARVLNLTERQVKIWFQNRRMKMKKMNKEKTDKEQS
# [8] = target: HOXC10 (Homo sapiens, UniProt Q9NYD6 254-340, K271E)
# HOXC10 (Homo sapiens, UniProt Q9NYD6 254-340, K271E), sequence (Q9NYD6 254-340 K271E): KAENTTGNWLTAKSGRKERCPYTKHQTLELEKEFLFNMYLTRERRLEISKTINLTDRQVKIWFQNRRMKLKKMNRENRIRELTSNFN
# [9] = target: HOXB9 (Homo sapiens, UniProt P17482 171-250, R186Q)
# HOXB9 (Homo sapiens, UniProt P17482 171-250, R186Q), sequence (P17482 171-250 R186Q): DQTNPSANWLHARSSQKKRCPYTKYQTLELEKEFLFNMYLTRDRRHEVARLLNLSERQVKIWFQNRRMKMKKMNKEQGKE
# [10] = target: HOXC9 (Homo sapiens, UniProt P31274 178-260, R222W)
# HOXC9 (Homo sapiens, UniProt P31274 178-260, R222W), sequence (P31274 178-260 R222W): as the sequence (P31274 178-260 R193K) above, with K16R, R45W counted along it
# [11] = target: HOXA7 (Homo sapiens, UniProt P31268 116-202)
# HOXA7 (Homo sapiens, UniProt P31268 116-202), sequence (P31268 116-202): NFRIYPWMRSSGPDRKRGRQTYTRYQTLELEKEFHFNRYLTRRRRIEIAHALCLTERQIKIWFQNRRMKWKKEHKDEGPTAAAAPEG
# [12] = target: HOXD13 (Homo sapiens, UniProt P35453 263-343, T313R)
# HOXD13 (Homo sapiens, UniProt P35453 263-343, T313R), sequence (P35453 263-343 T313R): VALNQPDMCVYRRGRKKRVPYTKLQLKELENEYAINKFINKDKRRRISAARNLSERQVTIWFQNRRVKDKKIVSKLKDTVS
# [13] = target: HOXD13 (Homo sapiens, UniProt P35453 263-343)
# HOXD13 (Homo sapiens, UniProt P35453 263-343), sequence (P35453 263-343): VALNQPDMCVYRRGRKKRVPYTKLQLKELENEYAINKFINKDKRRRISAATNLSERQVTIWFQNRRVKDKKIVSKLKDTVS
# [14] = target: HOXD13 (Homo sapiens, UniProt P35453 263-343, T313A)
# HOXD13 (Homo sapiens, UniProt P35453 263-343, T313A), sequence (P35453 263-343 T313A): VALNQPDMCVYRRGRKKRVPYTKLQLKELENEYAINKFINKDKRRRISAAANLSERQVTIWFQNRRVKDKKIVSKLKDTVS
# [15] = target: HOXA7 (Homo sapiens, UniProt P31268 116-202, W177C)
# HOXA7 (Homo sapiens, UniProt P31268 116-202, W177C), sequence (P31268 116-202 W177C): as the sequence (P31268 116-202) above, with W62C counted along it
# [16] = target: HOXB6 (Homo sapiens, UniProt P17509 132-218, K202E)
# HOXB6 (Homo sapiens, UniProt P17509 132-218, K202E), sequence (P17509 132-218 K202E): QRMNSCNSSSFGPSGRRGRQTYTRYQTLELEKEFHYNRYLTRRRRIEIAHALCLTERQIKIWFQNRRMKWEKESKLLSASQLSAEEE
# [17] = target: T1, NKX2-6 (Homo sapiens, UniProt A6NCS4 118-204, R150C)
# T1 sequence: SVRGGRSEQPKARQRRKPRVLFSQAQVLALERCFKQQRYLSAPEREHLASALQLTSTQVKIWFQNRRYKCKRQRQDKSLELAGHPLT
# [18] = target: HOXB6 (Homo sapiens, UniProt P17509 132-218)
# HOXB6 (Homo sapiens, UniProt P17509 132-218), sequence (P17509 132-218): as the sequence (P17509 132-218 K202E) above, with E71K counted along it
# [19] = target: ALX3 (Homo sapiens, UniProt O95076 139-225, N203Q)
# ALX3, sequence (O95076 139-225 N203Q): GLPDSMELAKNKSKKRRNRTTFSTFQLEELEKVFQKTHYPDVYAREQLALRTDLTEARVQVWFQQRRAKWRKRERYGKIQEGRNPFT
# HOXB9 (Homo sapiens, UniProt P17482 171-250, T197M), sequence (P17482 171-250 T197M): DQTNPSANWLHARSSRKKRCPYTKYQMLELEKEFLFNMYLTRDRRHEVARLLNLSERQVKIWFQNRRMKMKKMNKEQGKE
# HOXB9 (Homo sapiens, UniProt P17482 171-250), sequence (P17482 171-250): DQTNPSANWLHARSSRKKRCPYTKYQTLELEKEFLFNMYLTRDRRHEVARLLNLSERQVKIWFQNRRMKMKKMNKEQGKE
# HOXC10 (Homo sapiens, UniProt Q9NYD6 254-340), sequence (Q9NYD6 254-340): as the sequence (Q9NYD6 254-340 K271E) above, with E18K counted along it
# HOXC9 (Homo sapiens, UniProt P31274 178-260), sequence (P31274 178-260): as the sequence (P31274 178-260 R193K) above, with K16R counted along it
# HOXC9 (Homo sapiens, UniProt P31274 178-260, K195R), sequence (P31274 178-260 K195R): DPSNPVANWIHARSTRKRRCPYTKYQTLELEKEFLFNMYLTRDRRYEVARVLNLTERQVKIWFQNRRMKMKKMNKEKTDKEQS
# ALX4, sequence (Q9H161 200-286 Q225E): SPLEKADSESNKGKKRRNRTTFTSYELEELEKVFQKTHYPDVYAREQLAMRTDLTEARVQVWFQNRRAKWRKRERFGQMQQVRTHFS
sequence,measurement,setting,value
AATAAAAA,binding signal,[1],"9.88 upbm affinity estimate (log intensity, higher = more binding, comparable within an allelic series)"
same,binding signal,[2],"12.5 upbm affinity estimate (log intensity, higher = more binding, comparable within an allelic series)"
same,binding signal,[3],"12.4 upbm affinity estimate (log intensity, higher = more binding, comparable within an allelic series)"
same,binding signal,[4],"10.9 upbm affinity estimate (log intensity, higher = more binding, comparable within an allelic series)"
same,binding signal,[5],"11.9 upbm affinity estimate (log intensity, higher = more binding, comparable within an allelic series)"
same,binding signal,[6],"12.6 upbm affinity estimate (log intensity, higher = more binding, comparable within an allelic series)"
same,binding signal,[7],"12.5 upbm affinity estimate (log intensity, higher = more binding, comparable within an allelic series)"
same,binding signal,[8],"11.9 upbm affinity estimate (log intensity, higher = more binding, comparable within an allelic series)"
same,binding signal,[9],"11.6 upbm affinity estimate (log intensity, higher = more binding, comparable within an allelic series)"
same,binding signal,[10],"11.2 upbm affinity estimate (log intensity, higher = more binding, comparable within an allelic series)"
GGTCGTTA,binding signal,[1],"9.98 upbm affinity estimate (log intensity, higher = more binding, comparable within an allelic series)"
same,binding signal,[3],"12.2 upbm affinity estimate (log intensity, higher = more binding, comparable within an allelic series)"
same,binding signal,[8],"12.2 upbm affinity estimate (log intensity, higher = more binding, comparable within an allelic series)"
CTATAAAC,binding signal,[1],"9.58 upbm affinity estimate (log intensity, higher = more binding, comparable within an allelic series)"
same,binding signal,[11],"9.84 upbm affinity estimate (log intensity, higher = more binding, comparable within an allelic series)"
same,binding signal,[5],"11.5 upbm affinity estimate (log intensity, higher = more binding, comparable within an allelic series)"
same,binding signal,[12],"10.9 upbm affinity estimate (log intensity, higher = more binding, comparable within an allelic series)"
same,binding signal,[13],"12.2 upbm affinity estimate (log intensity, higher = more binding, comparable within an allelic series)"
same,binding signal,[14],"12 upbm affinity estimate (log intensity, higher = more binding, comparable within an allelic series)"
same,binding signal,[9],"11.2 upbm affinity estimate (log intensity, higher = more binding, comparable within an allelic series)"
same,binding signal,[15],"8.92 upbm affinity estimate (log intensity, higher = more binding, comparable within an allelic series)"
AGGCCTGG,binding signal,[1],"8.45 upbm affinity estimate (log intensity, higher = more binding, comparable within an allelic series)"
same,binding signal,[16],"8.94 upbm affinity estimate (log intensity, higher = more binding, comparable within an allelic series)"
same,binding signal,[5],"8.43 upbm affinity estimate (log intensity, higher = more binding, comparable within an allelic series)"
same,binding signal,[17],"9.48 upbm affinity estimate (log intensity, higher = more binding, comparable within an allelic series)"
same,binding signal,[9],"8.44 upbm affinity estimate (log intensity, higher = more binding, comparable within an allelic series)"
same,binding signal,[18],"8.97 upbm affinity estimate (log intensity, higher = more binding, comparable within an allelic series)"
AATAATAA,binding signal,[1],"9.97 upbm affinity estimate (log intensity, higher = more binding, comparable within an allelic series)"
same,binding signal,[11],"10.8 upbm affinity estimate (log intensity, higher = more binding, comparable within an allelic series)"
same,binding signal,[16],"10 upbm affinity estimate (log intensity, higher = more binding, comparable within an allelic series)"
same,binding signal,[19],"8.58 upbm affinity estimate (log intensity, higher = more binding, comparable within an allelic series)"
same,binding signal,[10],"11.1 upbm affinity estimate (log intensity, higher = more binding, comparable within an allelic series)"
same,binding signal,[15],"8.85 upbm affinity estimate (log intensity, higher = more binding, comparable within an allelic series)"

# From PMC11006913
